# Measurements as given in the supplement of paper PMC8540655.
# A number with no mark means an inactive call.
# System: Aedes aegypti larvae
# Assay: larval motility relative to same well at 0 h (fraction); higher = more motile (less active compound), active = 0.4 or less
# Settings: 10 µM
# Procedure, shortened: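 Compounds at 10 µM (1% v/v DMSO) were applied to about 10 Aedes aegypti larvae per well in 100 µL, with every plate including solvent and larvicide control wells. Motility movies were taken with INVAPP at 0, 2 and 24 h, and results are medians of three independent larval batches. Relative motility is each well's score expressed as a fraction of its own first score.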
Structure (SMILES),larval motility (2 h),larval motility (24 h)
Cc1cc(O)c2c(c1)C(=O)c1c(I)c(O)c(I)c(O)c1C2=O,0.851,1.08
Cc1nc(N(C)C(=O)Cc2ccc(-c3ccccn3)cc2)sc1S(N)(=O)=O,1.62,1.81
CSC[C@H]1CN(Cc2c[nH]c3c(N)ncnc23)C[C@@H]1O,1.02,0.589
Nc1nc(-c2ccccc2)nc2[nH]nc(Nc3ccc(C(F)(F)F)cc3)c12,0.791,0.591
Nc1nc(O)ncc1F,0.641,1.04
O=C(Nc1cccc(C2=NCCN2)c1)c1ccc(-c2ccc(C(=O)Nc3cccc(C4=NCCN4)c3)cc2)cc1,0.648,0.961
Cc1cc(CCOc2c(C)cc(-c3nnn(C)n3)cc2C)on1,0.857,0.768
O=C(c1ccc(F)cc1)N1CCN2C(=O)c3ccccc3C12c1ccccc1 (configuration not stated),1.12,0.984
FC(F)(F)Oc1ccc(Nc2ccc3cccc(Cl)c3n2)cc1,0.563,0.29 (active)
O=C(NC(=O)N1CCCc2ccccc21)c1ccc(Cl)cc1Cl,0.529,0.89
C=C(C)[C@@H]1CC[C@]2(C(=O)O)CC[C@]3(C)[C@H](CC[C@@H]4[C@@]5(C)CC[C@H](O)C(C)(C)[C@@H]5CC[C@]43C)[C@@H]12,1.08,1.18
